Source: PubChem BioAssay (ICCB-Longwood Screening Facility, Harvard Medical School)
Hits are enriched below; roughly 0.52% of the tested compounds scored in any of these assays.
Sa helicase inh: blocks Staphylococcus aureus DNA helicase | AID 485395 | inhibition, % (test concentration not listed) | purified S. aureus helicase, fluorescence unwinding assay | 120,000 compounds, 0.05% hits; in the data active = inhibition above about 25%, passing the limit was not always enough;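 also: 0% = mean of negative control wells and 100% = mean of positive control wells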
Sa growth 42C: inhibitors of Staphylococcus aureus growth at 42 °C. S. aureus RN4220 growth, OD600, 20 h; hits give low values. relative growth, % (no concentration beside the values). 170,000 compounds, 0.53% hits;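 active = relative growth at most 50% at the other temperature and 20+ points below 30 °C, or under 10% at both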
The depositor's hits bear a star; · = not tested or not shown; ! = not active in a repeat.

SMILES	Sa helicase inh	Sa growth 42C
CCC(C)Nc1ncnc2c1oc1ccccc12 (stereo not drawn)	-10	95
Clc1ccc(CSc2nnc(Cc3cccs3)n2C2CC2)cc1Cl	2	63
CCn1c(O)c(N=NC(=O)Nc2ccc(Cl)c(Cl)c2)c2ccccc21	13	-0.8*
CC(=O)n1c(=S)[nH]c2ccccc21	·	97
CC(C)n1nccc1NC(=O)CSc1nnc(Nc2ccccc2F)s1	-17	92
CCN(CC)c1ccc(Nc2nc(-c3cccs3)cs2)cc1	6	87
O=C(Nc1ccc(OC(F)(F)F)cc1)Oc1ccccc1N1CCOCC1	·	3.7*
Cn1nnnc1SCC1=C(C(=O)O)N2C(=O)C(NC(=O)C(O)c3ccccc3)C2SC1 (stereo not drawn)	·	-0.5*
OC(COc1ccc(-c2csnn2)cc1)CSc1ccccc1 (stereo not drawn)	·	132
CC(C)(C)c1cc(C(c2ccc(O)cc2)N2CCOCC2)cc(C(C)(C)C)c1O (stereo not drawn)	15	-1.3*
CCN1CCCC1CNC(=O)Nc1ccc(Cl)c(Cl)c1 (stereo not drawn)	10	0.6*
Cc1cc(C(=O)CSc2ncnc3c2cnn3-c2ccccc2)c(C)n1C1CCS(=O)(=O)C1 (stereo not drawn)	-9	70
N#Cc1ccc(N2CCCCC2)cc1	-3	92
Nc1cc(C(F)(F)F)c[nH]c1=O	14	97
CC(C)(C)c1ccc(OCCCn2ccnc2)cc1	-8	2.3*
Cn1cnc2cc(NCc3ccccc3Cl)ccc21	7	97
CCN1CCN(C(=O)N[C@@H](C(=O)N[C@@H]2C(=O)N3[C@@H]2SC(C)(C)[C@@H]3C(=O)O)c2ccccc2)C(=O)C1=O	·	-0.5*
NC(=S)COc1ccc(F)cc1	25*	100
O=C(CCN1CCOCC1)c1ccc(O)cc1	·	102
COc1cc(C2Nc3ccc4ncccc4c3C3=C2C(=O)CCC3)ccc1OC(C)=O (stereo not drawn)	6	90
CC1CCc2c(sc3nc(COC(=O)C4=NNC(=O)CC4)[nH]c(=O)c23)C1 (stereo not drawn)	5	82
COc1ccc(-c2nc(=O)[nH]c(=O)[nH]2)cc1	5	109
CC(C)CN(CC(C)C)S(=O)(=O)c1ccc(C(=O)Nc2nnc(-c3ccccn3)o2)cc1	4	83
COc1cc(-c2nnc(SCC(=O)NC3CCCC(C)C3C)o2)cc(OC)c1OC (stereo not drawn)	-6	94
Cc1ccc(C)c(NC2(C#N)CCCCC2)c1	7	89
SMILES	Sa helicase inh	Sa growth 42C
O=C(N/C=C/n1cnc2ccccc21)c1ccc(Cl)cc1	8	77
CCOc1ccc2ccccc2c1C=C1C(=O)N(C)C(=S)N(C)C1=O	12	89
Cc1ccc(/C(C#N)=C\c2cccs2)cc1	8	93
CC1CN(C(=O)CCSc2ccc(Cl)cc2)CC(C)O1 (stereo not drawn)	-1	92
CN1c2ccccc2N(C)C1c1ccc(O)cc1	2	-1.2*
CCOC(=O)c1c(-c2c(Cl)cccc2Cl)noc1C	·	0.5*
CC1C(=O)CCC1(C(=O)Nc1ccccc1)c1ccccc1 (stereo not drawn)	6	122
O=C(Nc1ccc2ccccc2c1)c1ccco1	·	98
CNC(=S)Nc1cccc(C(F)(F)F)c1	11	114
C=CC1=C(C(=O)O)N2C(=O)[C@@H](NC(=O)C(=NO)c3csc(N)n3)[C@H]2SC1	·	-0.1*
CCOC(=O)c1c(N)n(CCO)c2nc3ccccc3nc12	-10	91
O=C(/C=C(\O)c1ccc(Cl)cc1)C(F)(F)F	-2	-0.1*
COc1nc(OC)nc(N2CCN(c3cc(C)ccc3C)CC2)n1	7	92
c1ccc2c(c1)N1CCN2CC1	-9	94
COc1cc(C2Nc3c(C)cc(C)cc3-c3cc(C)nn32)cc(OC)c1O (stereo not drawn)	·	105
CCCCn1cnc2cc(NCc3cc(OC)c(OC)c(OC)c3)ccc21	19	99
CCCN(CCC)S(=O)(=O)c1ccc(C(=O)Nc2nnc(-c3cccc(OC)c3)o2)cc1	-21	0.1*
CC(C)(C)c1cc(C(=O)OCCN2CCCCC2)cc(C(C)(C)C)c1	-4	22*
CCC(Sc1nc2ccccc2c(=O)n1C1CCCC1)C(=O)NCc1cccnc1 (stereo not drawn)	·	116
O=C1c2ccccc2OCC1c1ccccc1 (stereo not drawn)	·	90
Oc1cc2c(cc1C(Nc1ccccn1)c1ccc3c(c1)OCO3)OCO2 (stereo not drawn)	4	0.6*
Cc1ccccc1Cn1nnc2c(=O)[nH]c(C3CCN(C(=O)c4ccccc4Cl)CC3)nc21	·	12
CCOC(=O)c1c(C)[n+]([O-])c2ccc3c(non3O)c12	2	78
Cc1ccc(C(=O)OCCN2CCCCC2)cc1	6	90
O=C(O)Nc1cc(Cl)cc(Cl)c1	4	-0.4*
Cc1c(C(=O)NCc2cccnc2)oc2ccc3c(c12)C(O)CC1(CCCCC1)O3 (stereo not drawn)	17	96
COc1ccc(Br)cc1S(=O)(=O)n1ccnc1	-8	·
